Molecules are shown by their SMILES. This is part of a sample that, as a whole, favours compounds with a hit. Of some 83,000 tested, about 20% had one in any assay.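 Plates (96-well) were seeded with cells, treated with compound at one concentration, and incubated for 48 hours before percent growth was determined.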 The source made the active and inactive calls. How the source made its calls: active means growth percent below 10; inactive means the rest.

The subject of the assay is MDA-MB-468 breast. Kind of assay: NCI-60 one-dose screen, 48 h (100 = growth as untreated, 0 = no growth, -100 = all killed). The note with it: 10 µM unless noted.
For `O=C1NC(=O)C(CSc2ccccc2)(c2ccccc2)N1` (stereo not given), the growth was 105% (inactive). As for `Cc1cc(O[C@@H]2O[C@@H](C)[C@H](O)[C@@H](O)[C@H]2O)c2c3c(c(O[C@@H]4O[C@@H](C)[C@H](O)[C@@H](O)[C@H]4O)cc2c1)C(=O)c1c(O)cccc1C3=O`, the figure is 67.5% (inactive); as for `O=C1[C@@H]2Cc3c([nH]c4ccccc34)[C@H](c3c(Cl)cccc3Cl)N2C(=O)CN1C1CCN(Cc2c(F)cccc2F)CC1`, 102% (inactive). With `NC(=O)NO`, the growth was 109% (inactive).

Take `O=C(Cn1cc(CN2C(=O)c3ccccc3S2(=O)=O)nn1)Nc1nc2ccccc2s1`: the growth was 130% (inactive). The result for `Cc1ccccc1CNc1ccc(N2CCOCC2)cc1` reads 97.8% (inactive). The result for `CN(CCNCc1ccccn1)CCNCc1ccccn1` reads -15.6% (active). With `Cc1cc(N2CCOCC2)nc(N2CCOCC2)n1`, the growth was 94.6% (inactive). Take `C=COC(=O)CCOCC(CC)CCCC` (stereo not given): the growth was 104% (inactive). Consider `CC(C)[C@@H]1CC[C@]2(CO2)[C@@H]2C(=O)OCC(C(=O)O)=C[C@H]21`, for which the growth is 7.72% (active). For `CN(C)c1ccc(/C=C/C(=O)c2ccccc2)cc1`, the growth is 90.3% (inactive).

For `O=C1N(c2ccccc2)C(=S)N[C@]12[C@H](c1ccccc1)C1CCCN1[C@]21C(=O)NC2C=CC(Cl)=C[C@H]21` (stereo not given in full), the growth was 99.7% (inactive).

Regarding `O=C(NNC(=O)c1ccncc1)Nc1ccc([N+](=O)[O-])cc1`, the growth is 106% (inactive). As for `CN(C)CC(=O)Nc1ccc(Cn2nnc3c2C(=O)c2nnn(Cc4ccc(NC(=O)CN(C)C)cc4)c2C3=O)cc1`, the figure is -79% (active); as for `COc1cc(NC(=O)c2cc(O)c(C/C=C(\C)CCC=C(C)C)c(O)c2)cc2c1O[C@]1(C)CC[C@@H](O)C(C)(C)[C@H]1C2`, 21.9% (inactive).

Consider `N=C(N)c1ccc(-c2ccc(-c3ccc(Cl)cc3Cl)s2)cc1`, for which the growth was -57.1% (active).

On to `CCCCCCCCC(=O)Nc1ccc(O)cc1`, for which the growth was 100% (inactive). As for `CC(Oc1ccc(C(=O)NS(=O)(=O)C(C)(C)C)cc1C(F)(F)F)c1ccc(Oc2ccccc2)cn1` (stereo not given), the figure is 71.8% (inactive); as for `C[C@H](C(=O)N[C@@H](Cc1ccc(-c2ccccc2)cc1)C(=O)NC1CC(C)(C)N(C)C(C)(C)C1)c1ccc(-c2ccccc2)c(F)c1`, -86.5% (active). The result for `O=C1CCC(NC(=S)Nc2ccccc2)N1` (stereo not given) reads 112% (inactive). The result for `O=C1CC[C@@H]2CCCC[C@@H]2C1` reads 125% (inactive); that for `O=C(Nc1ccc(-n2ccc3c(NC(=O)c4ccccc4)nccc32)cc1)Nc1cccc(C(F)(F)F)c1`, 15.5% (inactive); that for `Oc1ccc(Cn2cc3c(c2-c2ccccc2)CCc2cnoc2-3)cc1`, 89.2% (inactive). On to `Cc1cc(C)c([I+]c2c(C)cc(C)cc2C)c(C)c1`, for which the growth is -41.9% (active). As for `CCn1c(O)c(/C=N/NC(=O)C(C)c2ccc(CC(C)C)cc2)sc1=S` (stereo not given), the growth is 6.34% (active).

For the compound `CCOC(=O)c1nc2c3ccccc3cnn2c1C(=O)c1ccc(OC)cc1`, the growth is 105% (inactive).

For `Cc1cc(C)c(S(=O)(=O)Oc2ccccc2[N+](=O)[O-])c(C)c1`, the growth was -0.215% (active). The result for `CC(C)C1=C(O)C2=C(C(=O)C1=O)[C@@]1(C)CCCC(C)(C)[C@@H]1CC2` reads 73.1% (inactive); that for `O=C(Nc1ccc(N2CCNCC2)cc1)c1[nH]ncc1Nc1cc(C2CC2)ncn1`, 49.2% (inactive). As to `O=C1C=C(c2ccccc2)C(O)(c2ccccc2)C1` (stereo not given), the growth is 108% (inactive). With `CCCCCCCC/C=C\CCCCCCCCOc1cccc(CC(=O)NCC[N+]2(C)CCCC2)c1`, the growth was 71.8% (inactive).

Regarding `C#C[C@@]1(O)[C@@H](CO)O[C@@H](n2cc(C(F)(F)F)c3c(N)ncnc32)[C@@H]1O`, the growth was -56.3% (active). The result for `CS(=O)(=O)c1nccc(-c2c(-c3cccc(OCCc4ccccc4)c3)nc3sccn23)n1` reads 20.2% (inactive); that for `CC(C)=CCc1cc(O)cc2c1OC(C=C(C)C)C1=C2C(=O)C2=C(C1=O)S(=O)(=O)CCN2` (stereo not given), -31.2% (active). The result for `CCC(=O)Oc1ccc(OC)cc1` reads 106% (inactive). Consider `COc1cc(NC(C)CCCNC(=O)CCC(=O)NCCCNCCCCCCCCCCNCCCNC(=O)CCC(=O)NCCCC(C)Nc2cc(OC)cc3cccnc23)c2ncccc2c1` (stereo not given), for which the growth was -0.701% [8 µM] (active).

`Nc1ccc(S(=O)(=O)O)c2ccc(N=Nc3ccc(N=Nc4ccc(S(=O)(=O)O)cc4)c4ccccc34)c(O)c12`: the growth is 96.6% (inactive). The result for `O=c1oc2c(cnc3ccccc32)cc1-c1cccc(Cl)c1` reads 104% (inactive); that for `CCOC(=O)c1c(O)c2cc(-c3ccccc3)nc(OCC)c2c(=O)n1C`, 89% (inactive); that for `O=c1oc2ccccc2cc1C1=NN=C(SCc2ccccc2)SC1`, 118% (inactive).

For the origin of these results see PubChem BioAssay (NCI).
